Data taken from PubChem BioAssay (Tox21).
Results filed as inconclusive are left out. A call without a number means that no potency is given here. Active and inactive are the calls of the source. Calls follow the shape of the dose curve; as a rule, active = well fitted activation curve with a large enough effect in the repeat runs; inconclusive = weak or mixed curves, or effect the other way; inactive = no such curve, though single readings can be large or run the other way.

assay: qHTS assay to identify small molecule agonists of the estrogen related receptor signaling pathway with the pleiotropic PPARgamma coactivator (PGC) from Tox21 10K library (AID 1224842); settings: PGC/ERR reporter cell line, luciferase ONE-Glo, 18 h; series mostly up to 92.4 µM; also: nearly all actives have a fitted effect of over 15% in size
Description: National Center for Advancing Translational Sciences [NCATS] NIH Chemical Genomics Center [NCGC] U.S. Environmental Protection Agency [EPA] National Institutes of Environmental Health Sciences [NIEHS] National Toxicology Program [NTP] Assay overview: Estrogen related receptors (ERRs), the first orphan nuclear receptors discovered, play an important role in the control of cellular energy metabolism. ERRs are required for high-energy production in response to the environmental challenges. The pleiotropic PPARgamma coactivator (PGC) is a major partner of ERR and a key regulator in energy homeostasis. Together they have been implicated in the etiology of metabolic disorders such as Type 2 diabetes and metabolic syndrome. ERR-alpha was also identified as an adverse marker for breast cancer progression; ERR-alpha-positive tumors have a poor prognosis. To screen and to identify environmental compounds that perturb the PGC/ERR signaling pathways could provide valuable information for potential therapeutic or preventive measures in the treatment of metabolic disease. For identifying PGC/ERR agonists, PGC/ERR cell line (provided by NTP) has been used to screen Tox21 10K library.
Assay Protocol Summary: The PGC/ERR cells were dispensed at 2,000 cells/5 ul/well in 1536-well white plates using a Multidrop dispenser. After the assay plates were incubated at a 37 C/5% CO2 incubator for 6 hours, 23 nL of compounds dissolved in DMSO, positive and negative controls or DMSO only was transferred to the assay plate by a pin tool. The plates were incubated at 37 C for 18 hours. 4 ul/well of One-Glo reagent was added into the assay plates using a Flying Reagent Dispenser. After 30-minute incubation at room temperature, the luminescence intensity in the plates was measured using a ViewLux plate reader.
Potency is read from the fitted curve at half-maximal effect.

| SMILES | Potency | activation |
| --- | --- | --- |
| Cc1cc(O)c2c(O)c3c(O)cccc3cc2c1 | inactive | – |
| CCC(C)=O | inactive | – |
| CCOC(=O)[C@@H](C)Oc1ccc(Oc2nc3ccc(Cl)cc3o2)cc1 | inactive | – |
| CC(=O)Oc1ccc2c(c1)CC[C@@H]1[C@@H]2CC[C@]2(C)[C@@H](O)CC[C@@H]12 | inactive | – |
| Nc1ccc(S(=O)(=O)O)c(N)c1 | inactive | – |
| CC(=O)[C@H]1CC[C@H]2[C@@H]3C[C@H](C)C4=CC(=O)CC[C@]4(C)[C@H]3[C@@H](O)C[C@]12C | inactive | – |
| CCOC(=O)c1ccccc1OC | inactive | – |
| O=C(Nc1ccccc1)Nc1ccccc1 | 10.9 µM (active) | – |
| CCCCCCCCCCCC(=O)[O][Sn]([CH2]CCC)([CH2]CCC)[O]C(=O)CCCCCCCCCCC | inactive | – |
| CC[C@H](NC(=O)c1cc(F)ccc1NS(=O)(=O)c1cccc2cccnc12)c1ccccc1 | inactive | – |
| O=C(N[C@@H](c1ccccc1)[C@@H]1CCCCN1)c1cccc(C(F)(F)F)c1Cl | inactive | – |
| Nc1ccc(S(=O)(=O)O)cc1 | inactive | – |
| CC(C)CCCC(=O)O | inactive | – |
| CCCOc1ccc(S(=O)(=O)N2CCN(CC)CC2)cc1-c1nc2c(CC)n(Cc3ccccn3)nc2c(=O)[nH]1 | inactive | – |
| CO/N=C1\CN(c2nc3c(cc2F)c(=O)c(C(=O)O)cn3C2CC2)CC1CN (stereo not given) | inactive | – |
| CC1CC(=O)NN=C1c1ccc(NCC(C)(C)NCC(O)COc2cc(Cl)ccc2C#N)cc1 (stereo not given) | inactive | – |
| [O]=[Bi] | – | -4.11% [at 8.39 µM] (inactive) |
| CCCCC1C(=O)N(c2ccccc2)N(c2ccc(O)cc2)C1=O (stereo not given) | inactive | – |
| O=C(/C=C/c1ccccc1)OCCCc1ccccc1 | inactive | – |
| NC(=O)N(O)[C@@H]1C=C[C@H](Oc2cccc(Oc3ccc(F)cc3)c2)C1 | 27.3 µM (active) | – |

| SMILES | Potency | activation |
| --- | --- | --- |
| Oc1cc(O)c(Cl)cc1Cl | inactive | – |
| CN(C)C(=O)Nc1ccc(Oc2ccc(Cl)cc2)cc1 | inactive | – |
| CCCCC(=O)O[C@]1(C(=O)CO)CC[C@H]2[C@@H]3CCC4=CC(=O)CC[C@]4(C)[C@H]3[C@@H](O)C[C@@]21C | inactive | – |
| O=c1[nH]c2ccc(S(=O)CCN3CCC(Cc4ccc(F)cc4)CC3)cc2o1 (stereo not given) | inactive | – |
| CC(C)c1nnc2ccc(-c3ocnc3-c3cc(F)ccc3F)cn12 | inactive | – |
| CCC(Cc1ccccc1)(C(=O)c1ccc(N2CCOCC2)cc1)N(C)C (stereo not given) | inactive | – |
| CCNC(=O)N1CCN(CCCC(c2ccc(F)cc2)c2ccc(F)cc2)CC1 | inactive | – |
| O=S1OCCO1 | inactive | – |
| COCCOC(=O)C1=C(C)NC(C)=C(C(=O)OC/C=C/c2ccccc2)C1c1cccc([N+](=O)[O-])c1 (stereo not given) | inactive | – |
| CC(=O)Nc1ccccc1C | inactive | – |
| Cc1ccc(S(=O)(=O)NC2CCCCC2)cc1 | inactive | – |
| CCOC(=O)C(C)Oc1ccc(Oc2nc3ccc(Cl)cc3o2)cc1 (stereo not given) | inactive | – |
| C=CC(C)(O)CCCC(C)CCCC(C)CCCC(C)C (stereo not given) | inactive | – |
| O=C(NCCCN1CCOCC1)c1ccc(Cl)cc1 | inactive | – |
| C[Si]1(C)O[Si](C)(C)O[Si](C)(C)O1 | inactive | – |
| C=CC(=C)CCCC(C)(C)OC(C)=O | inactive | – |
| CN(C)CCOC1=Cc2ccccc2Sc2ccc(Cl)cc21 | inactive | – |
| O=S(=O)(c1ccccc1)c1ccc(Cl)cc1 | inactive | – |
| O=Cc1c(Cl)cccc1Cl | inactive | – |
| COC(=O)Nc1nc2ccc(C(=O)c3cccs3)cc2[nH]1 | 3.35 µM (active) | – |
